Among the test systems are DU-145 prostate; K-562 leukemia; MALME-3M melanoma; MDA-MB-231 breast; RXF 393 renal; SF-268 CNS; SF-295 CNS; SF-539 CNS; UACC-257 melanoma; M14 melanoma; HCT-15 colon; SNB-75 CNS; SNB-19 CNS; U251 CNS; PC-3 prostate; UACC-62 melanoma; LOX IMVI melanoma; SK-MEL-28 melanoma; SK-MEL-5 melanoma.
Holding throughout (test): NCI-60 one-dose screen, 48 h (100 = growth as untreated, 0 = no growth, -100 = all killed)
Holding throughout (settings): 10 µM unless noted

The structures appear in SMILES notation. Compounds without any hit were thinned out: in the full panel of roughly 83,000, 20% have a hit.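 Assay: single dose, 48 h. Readout: percent growth (0 = no net growth; negative = cell death). Active: <10.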 Unmarked numbers belong to inactive results. Calls of active or inactive are those of the source.

Regarding `NS(=O)(=O)c1cnccc1Sc1ccncc1S(N)(=O)=O`, the growth with DU-145 prostate is 102%; with K-562 leukemia it was 76.3%; in the experiment on MALME-3M melanoma, 91.1%; with MDA-MB-231 breast, 111%; in the experiment on RXF 393 renal it was 108%; with SF-268 CNS, 107%. Also, the growth is 130% in the experiment on SF-295 CNS; 93% in the experiment with SF-539 CNS; 111% with UACC-257 melanoma; 100% in the experiment with M14 melanoma; 102% with HCT-15 colon; 96.6% with SNB-75 CNS. The growth was 105% with SNB-19 CNS; 107% in the experiment with U251 CNS; 94.9% in the experiment on PC-3 prostate; 99.4% in the experiment with UACC-62 melanoma; 101% in the experiment with LOX IMVI melanoma; 117% with SK-MEL-28 melanoma.

With `N#C/C(=C\c1ccc(Br)cc1)n1nnc2cc(F)c(F)cc21`, the growth is 15.6% in the experiment with DU-145 prostate; 9.36% (active) in the experiment on K-562 leukemia; 65.7% in the experiment with MALME-3M melanoma; 15% in the experiment on MDA-MB-231 breast; 2.12% (active) in the experiment with RXF 393 renal; 33.8% with SF-268 CNS. Besides, the growth with SF-295 CNS was 98.6%; in the experiment on SF-539 CNS it was -2.33% (active); in the experiment with UACC-257 melanoma, 50.6%; in the experiment with M14 melanoma, 18.1%; with HCT-15 colon, 11.1%; in the experiment with SNB-75 CNS it was 12.8%. For the same compound, the growth in the experiment on SNB-19 CNS is 50.5%; with U251 CNS it was 30%; in the experiment with PC-3 prostate, 31.2%; in the experiment with SK-MEL-5 melanoma, 44.8%; with UACC-62 melanoma, 13.3%; in the experiment with LOX IMVI melanoma, -49.1% (active). Further, in the experiment on SK-MEL-28 melanoma, the growth is 42.8%.

As to `Cc1ccc(-c2cc(-c3cccnc3)[nH]c(=O)c2C#N)cc1`, the growth with DU-145 prostate is 110%; in the experiment with K-562 leukemia, 108%; with MALME-3M melanoma, 112%; with MDA-MB-231 breast, 109%; with RXF 393 renal, 105%; in the experiment with SF-268 CNS, 99.3%. Moreover, the growth was 102% with SF-295 CNS; 99.9% in the experiment with SF-539 CNS; 108% with UACC-257 melanoma; 112% in the experiment with M14 melanoma; 103% in the experiment on HCT-15 colon; 85.2% with SNB-75 CNS. Moreover, the growth is 97% with SNB-19 CNS; 101% in the experiment on U251 CNS; 110% in the experiment with PC-3 prostate; 105% in the experiment on SK-MEL-5 melanoma; 96.9% in the experiment with UACC-62 melanoma; 96.9% in the experiment with LOX IMVI melanoma. In addition, the growth in the experiment with SK-MEL-28 melanoma is 109%.

Turning to `CN(C)CCC=C1c2ccccc2C(C)(C)c2ccccc21`, the growth in the experiment with DU-145 prostate is 35.9%; in the experiment on K-562 leukemia, 32.7%; in the experiment with MALME-3M melanoma, 78.9%; with MDA-MB-231 breast, 75%; in the experiment with RXF 393 renal, 66.4%; in the experiment on SF-268 CNS it was 95.9%. The growth with SF-295 CNS is 67.2%; in the experiment with SF-539 CNS, 61.2%; with UACC-257 melanoma, 24.2%; in the experiment on M14 melanoma, 11.6%; with HCT-15 colon it was 83.9%; in the experiment on SNB-75 CNS, 79.3%. For the same compound, the growth in the experiment with SNB-19 CNS is 86.1%; with U251 CNS, 78.9%; in the experiment with PC-3 prostate it was 55.5%; in the experiment on SK-MEL-5 melanoma, 64.3%; with UACC-62 melanoma it was 71.2%; in the experiment with LOX IMVI melanoma, 69.6%. The growth with SK-MEL-28 melanoma was 54.5%.

Consider `N#CC1=C(/N=C/c2ccccc2)Oc2c(ccc3ccccc23)C1c1ccccc1` (stereo not given), for which the growth in the experiment with DU-145 prostate was 17.6%; in the experiment with K-562 leukemia it was 12.2%; in the experiment on MALME-3M melanoma, 49.2%; with MDA-MB-231 breast, 19%; in the experiment on RXF 393 renal, 18%; with SF-268 CNS, 30.8%. Moreover, the growth in the experiment on SF-295 CNS is 3.77% (active); with SF-539 CNS, 1.25% (active); in the experiment on UACC-257 melanoma it was 53.6%; in the experiment on M14 melanoma it was 4.85% (active); with HCT-15 colon, 16.6%; in the experiment with SNB-75 CNS, 10.1%. In addition, the growth with SNB-19 CNS was 24.4%; in the experiment with U251 CNS, 16.9%; with PC-3 prostate, 8.32% (active); with SK-MEL-5 melanoma it was -3.14% (active); in the experiment with UACC-62 melanoma it was 15.7%; in the experiment on LOX IMVI melanoma, 23.9%. Also, the growth in the experiment on SK-MEL-28 melanoma is 41.5%.

`Cc1ccc2[nH]c(=O)c3c(c2c1)OC(N)=C(C#N)C31c2cc(Br)ccc2-c2ccc(Br)cc21`: the growth in the experiment with DU-145 prostate was 29.1%; with K-562 leukemia it was 60.7%; in the experiment on MALME-3M melanoma, 54.9%; in the experiment on MDA-MB-231 breast, 39.1%; in the experiment with RXF 393 renal, 65.8%; with SF-268 CNS, 78%. The growth in the experiment with SF-295 CNS is 70.1%; in the experiment with SF-539 CNS, 85.5%; with UACC-257 melanoma, 76.8%; in the experiment on M14 melanoma, 55.1%; in the experiment with HCT-15 colon, 45.4%; in the experiment on SNB-75 CNS it was 70%. Moreover, the growth in the experiment on SNB-19 CNS is 62.5%; in the experiment on U251 CNS it was 72.6%; in the experiment with PC-3 prostate, 48.3%; in the experiment on UACC-62 melanoma, 49.5%; in the experiment with LOX IMVI melanoma, 63%; in the experiment on SK-MEL-28 melanoma it was 66.8%.

As for `O=C(NC(Cc1nnc2n(Cc3ccccc3)c(=O)c3c4c(sc3n12)CCCC4)c1ccc(Cl)cc1)c1ccccc1` (stereo not given), the growth with DU-145 prostate is 96.7%; in the experiment with K-562 leukemia, 91.9%; with MALME-3M melanoma, 75.4%; in the experiment on MDA-MB-231 breast it was 83.2%; in the experiment with RXF 393 renal, 34.3%; in the experiment on SF-268 CNS, 102%. Moreover, the growth with SF-295 CNS is 71.7%; with SF-539 CNS, 80.2%; in the experiment on UACC-257 melanoma, 105%; in the experiment on M14 melanoma, 68%; in the experiment with HCT-15 colon it was 68.3%; in the experiment on SNB-75 CNS it was 73.7%. Besides, the growth is 88.5% with SNB-19 CNS; 91.8% in the experiment on U251 CNS; 97.8% in the experiment on PC-3 prostate; 81.9% in the experiment with SK-MEL-5 melanoma; 63.1% with UACC-62 melanoma; 79.4% in the experiment with LOX IMVI melanoma. The growth in the experiment with SK-MEL-28 melanoma is 103%.

In the case of `CC(=O)OC[C@H]1OC(Sc2sc(C(=O)c3ccc(Br)cc3)c(N)c2-c2nc3ccccc3s2)[C@H](OC(C)=O)[C@@H](OC(C)=O)[C@@H]1OC(C)=O` (stereo not given in full), the growth in the experiment on DU-145 prostate was 35.8%; with K-562 leukemia it was 66.4%; in the experiment with MALME-3M melanoma it was 20%; with MDA-MB-231 breast, 10.4%; in the experiment with RXF 393 renal it was 70.8%; in the experiment on SF-268 CNS, 60.9%. Also, the growth in the experiment with SF-295 CNS was 69.6%; with SF-539 CNS it was 15.7%; in the experiment with UACC-257 melanoma, 80.1%; in the experiment on M14 melanoma it was 61.6%; with HCT-15 colon, 59.8%; in the experiment with SNB-75 CNS it was -16.7% (active). Moreover, the growth was 75.2% in the experiment with SNB-19 CNS; 57.6% in the experiment with U251 CNS; 71.3% in the experiment with PC-3 prostate; 22.1% in the experiment on SK-MEL-5 melanoma; 89.3% in the experiment on UACC-62 melanoma; 37.1% in the experiment with LOX IMVI melanoma. Moreover, in the experiment with SK-MEL-28 melanoma, the growth was 70.7%.

The values above are taken from PubChem BioAssay (NCI).
